For one sequence, binding signal results are on record in paper PMC7862700, “An all-to-all approach to the identification of sequence-specific readers for epigenetic DNA modifications on cytosine”.

What all share (assay): DAPPL (digital affinity profiling via proximity ligation, sequencing); 10 mM Tris-HCl pH 7.5, 50 mM NaCl, 1 mM DTT, 4% glycerol, room temperature, 30 min; GST-TFs on glutathione beads, 16-mer random dsDNA library, 0.1% formaldehyde crosslink after washing; high values mean tight binding
Assay [1] deals with T1, FLI1 (Homo sapiens, UniProt Q01543 1-452).
T1 sequence: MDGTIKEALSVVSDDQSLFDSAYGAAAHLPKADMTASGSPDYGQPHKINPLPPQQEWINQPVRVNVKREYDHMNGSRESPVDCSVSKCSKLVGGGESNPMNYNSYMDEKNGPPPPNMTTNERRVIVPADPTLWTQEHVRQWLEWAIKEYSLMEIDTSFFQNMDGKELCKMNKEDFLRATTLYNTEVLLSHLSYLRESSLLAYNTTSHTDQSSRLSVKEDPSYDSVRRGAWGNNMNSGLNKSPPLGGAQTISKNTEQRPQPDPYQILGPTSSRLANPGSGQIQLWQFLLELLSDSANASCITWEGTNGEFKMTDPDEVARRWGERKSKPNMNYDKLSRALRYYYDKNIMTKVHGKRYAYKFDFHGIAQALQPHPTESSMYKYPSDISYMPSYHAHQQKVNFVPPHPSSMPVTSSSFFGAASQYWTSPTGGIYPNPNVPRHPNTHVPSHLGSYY
As to conditions: protein: recombinant; tags: N-terminal GST; dsDNA, one strand shown. Put shortly: (§1)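 Sequencing on an Illumina NextSeq500 followed washing, crosslinking with 0.1% formaldehyde, proximity ligation (BsaI/T4 ligase, 1 h, 37 °C) and PCR amplification of pools that had been incubated for 30 min at room temperature with 200 nmole of a random double-stranded 16-mer DNA library in Tris/NaCl/DTT/glycerol buffer. Each pool held DNA-barcoded human transcription factors, expressed in yeast as GST fusions and captured on glutathione beads, plus a tag-only sample. Binding signal is a hexamer's read frequency for a factor divided by its frequency in the tag-only sample.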

The target in assay [2] is T2, ELK1 (Homo sapiens, UniProt P19419 1-428).
T2 sequence: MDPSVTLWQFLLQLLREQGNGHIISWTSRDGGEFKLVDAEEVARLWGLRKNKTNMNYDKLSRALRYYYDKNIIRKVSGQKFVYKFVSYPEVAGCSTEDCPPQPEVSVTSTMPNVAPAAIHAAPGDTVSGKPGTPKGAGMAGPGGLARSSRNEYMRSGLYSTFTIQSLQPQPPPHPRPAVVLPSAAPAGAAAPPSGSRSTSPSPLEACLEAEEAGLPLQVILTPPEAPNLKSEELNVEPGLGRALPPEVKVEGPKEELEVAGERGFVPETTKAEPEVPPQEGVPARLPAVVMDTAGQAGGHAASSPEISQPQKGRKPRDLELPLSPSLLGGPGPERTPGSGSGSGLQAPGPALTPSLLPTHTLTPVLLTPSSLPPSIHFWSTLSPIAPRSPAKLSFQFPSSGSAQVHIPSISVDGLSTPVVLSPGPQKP
Conditions: protein: recombinant; tags: N-terminal GST; dsDNA, one strand shown. Summed up: as §1

Assay [3] concerns the target T3, GABPA (Homo sapiens, UniProt Q06546 1-454).
T3 sequence: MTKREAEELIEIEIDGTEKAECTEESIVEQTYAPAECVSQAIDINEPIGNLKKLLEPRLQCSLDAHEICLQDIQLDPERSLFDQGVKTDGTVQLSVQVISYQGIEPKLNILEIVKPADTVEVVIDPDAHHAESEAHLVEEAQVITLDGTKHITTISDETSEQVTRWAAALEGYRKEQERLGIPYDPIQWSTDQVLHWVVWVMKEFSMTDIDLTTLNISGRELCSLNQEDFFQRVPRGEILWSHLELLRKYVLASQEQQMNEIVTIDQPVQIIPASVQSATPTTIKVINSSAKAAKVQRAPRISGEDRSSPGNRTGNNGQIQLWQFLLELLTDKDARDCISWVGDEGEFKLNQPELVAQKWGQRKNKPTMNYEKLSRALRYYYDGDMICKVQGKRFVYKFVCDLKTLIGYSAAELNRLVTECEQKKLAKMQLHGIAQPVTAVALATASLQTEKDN
As to conditions: protein: recombinant; tags: N-terminal GST; dsDNA, one strand shown. Put shortly: as §1

Assay [4] concerns the target T4, ERG (Homo sapiens, UniProt P11308 1-479).
T4 sequence: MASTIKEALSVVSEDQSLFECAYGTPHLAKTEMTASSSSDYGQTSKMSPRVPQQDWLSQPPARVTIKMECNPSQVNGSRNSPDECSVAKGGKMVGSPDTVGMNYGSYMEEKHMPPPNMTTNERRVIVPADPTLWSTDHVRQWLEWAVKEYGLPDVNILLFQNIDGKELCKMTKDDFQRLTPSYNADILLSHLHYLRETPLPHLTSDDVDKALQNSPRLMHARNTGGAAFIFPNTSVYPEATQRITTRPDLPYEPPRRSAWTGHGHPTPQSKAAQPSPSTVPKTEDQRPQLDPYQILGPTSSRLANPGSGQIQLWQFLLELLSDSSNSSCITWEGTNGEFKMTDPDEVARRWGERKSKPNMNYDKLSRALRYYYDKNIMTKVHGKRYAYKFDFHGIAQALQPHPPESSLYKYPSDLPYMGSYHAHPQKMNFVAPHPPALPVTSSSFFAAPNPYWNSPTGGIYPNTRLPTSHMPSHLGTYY
Conditions: protein: recombinant; tags: N-terminal GST; dsDNA, one strand shown. Summed up:
as §1

Assay [5] has as its target ELF1 (Homo sapiens, UniProt P32519 1-619). Conditions: protein: recombinant; tags: N-terminal GST; dsDNA, one strand shown. Summed up:
as §1

The target of assay [6] is T5, EHF (Homo sapiens, UniProt Q9NZC4 1-300).
T5 sequence: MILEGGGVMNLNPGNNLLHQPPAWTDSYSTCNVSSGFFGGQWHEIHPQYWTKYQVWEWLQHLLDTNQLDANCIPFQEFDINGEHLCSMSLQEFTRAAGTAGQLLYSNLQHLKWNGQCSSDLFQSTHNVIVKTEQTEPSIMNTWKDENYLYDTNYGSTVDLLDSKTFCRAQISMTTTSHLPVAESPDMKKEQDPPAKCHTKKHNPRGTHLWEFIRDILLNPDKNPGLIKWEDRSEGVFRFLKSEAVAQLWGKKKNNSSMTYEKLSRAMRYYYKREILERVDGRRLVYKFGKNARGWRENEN
As to conditions: protein: recombinant; tags: N-terminal GST; dsDNA, one strand shown. Put shortly: as §1

In assay [7] the target is SPI1 (Homo sapiens, UniProt P17947 1-270). Conditions: protein: recombinant; tags: N-terminal GST; dsDNA, one strand shown. Put shortly:
as §1

Assay [8] deals with SPIB (Homo sapiens, UniProt Q01892 1-262). Conditions: protein: recombinant; tags: N-terminal GST; dsDNA, one strand shown. Put shortly:
as §1

Assay [9] addresses T6, ELK3 (Homo sapiens, UniProt P41970 1-407).
T6 sequence: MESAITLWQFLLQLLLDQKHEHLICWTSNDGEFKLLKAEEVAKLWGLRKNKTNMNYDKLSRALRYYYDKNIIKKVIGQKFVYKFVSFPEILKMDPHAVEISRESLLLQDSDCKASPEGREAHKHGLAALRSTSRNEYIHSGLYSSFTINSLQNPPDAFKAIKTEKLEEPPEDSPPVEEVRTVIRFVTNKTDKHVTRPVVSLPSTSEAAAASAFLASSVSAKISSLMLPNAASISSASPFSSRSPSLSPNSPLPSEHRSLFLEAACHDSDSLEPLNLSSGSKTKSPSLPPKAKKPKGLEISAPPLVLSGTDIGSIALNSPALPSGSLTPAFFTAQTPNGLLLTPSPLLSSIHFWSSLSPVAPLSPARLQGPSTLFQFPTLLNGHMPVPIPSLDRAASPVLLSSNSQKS
Conditions: protein: recombinant; tags: N-terminal GST; dsDNA, one strand shown. Summed up:
as §1

Assay [10] has as its target T7, FEV (Homo sapiens, UniProt Q99581 1-238).
T7 sequence: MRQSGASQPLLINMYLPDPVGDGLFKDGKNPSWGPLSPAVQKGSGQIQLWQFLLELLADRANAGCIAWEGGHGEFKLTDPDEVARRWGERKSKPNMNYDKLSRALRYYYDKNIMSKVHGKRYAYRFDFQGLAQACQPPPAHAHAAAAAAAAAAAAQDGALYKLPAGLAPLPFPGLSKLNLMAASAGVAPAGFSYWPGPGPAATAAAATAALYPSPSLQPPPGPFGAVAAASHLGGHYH
Conditions: protein: recombinant; tags: N-terminal GST; dsDNA, one strand shown. Put shortly:
as §1

In assay [11] the target is ETV5 (Homo sapiens, UniProt P41161 1-510). As to conditions: protein: recombinant; tags: N-terminal GST; dsDNA, one strand shown. Summed up:
as §1

The target in assay [12] is HSF1 (Homo sapiens, UniProt Q00613 1-529). As to conditions: protein: recombinant; tags: N-terminal GST; chain copies: 3; dsDNA, one strand shown. Summed up:
as §1

Assay [13] addresses T8, SPIC (Homo sapiens, UniProt Q8N5J4 1-248).
T8 sequence: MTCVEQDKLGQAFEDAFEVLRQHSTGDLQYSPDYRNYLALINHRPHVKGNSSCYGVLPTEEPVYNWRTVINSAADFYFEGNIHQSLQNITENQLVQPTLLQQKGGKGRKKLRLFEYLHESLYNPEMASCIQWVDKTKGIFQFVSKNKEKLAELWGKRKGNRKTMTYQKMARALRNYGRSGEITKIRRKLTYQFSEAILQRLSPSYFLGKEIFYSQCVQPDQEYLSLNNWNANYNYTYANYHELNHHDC
As to conditions: protein: recombinant; tags: N-terminal GST; dsDNA, one strand shown. Summed up:
as §1

The target of assay [14] is ELF4 (Homo sapiens, UniProt Q99607 1-663). As to conditions: protein: recombinant; tags: N-terminal GST; dsDNA, one strand shown. Summed up:
as §1

Assay [15] concerns the target T9, ELK4 (Homo sapiens, UniProt P28324-2 1-405).
T9 sequence: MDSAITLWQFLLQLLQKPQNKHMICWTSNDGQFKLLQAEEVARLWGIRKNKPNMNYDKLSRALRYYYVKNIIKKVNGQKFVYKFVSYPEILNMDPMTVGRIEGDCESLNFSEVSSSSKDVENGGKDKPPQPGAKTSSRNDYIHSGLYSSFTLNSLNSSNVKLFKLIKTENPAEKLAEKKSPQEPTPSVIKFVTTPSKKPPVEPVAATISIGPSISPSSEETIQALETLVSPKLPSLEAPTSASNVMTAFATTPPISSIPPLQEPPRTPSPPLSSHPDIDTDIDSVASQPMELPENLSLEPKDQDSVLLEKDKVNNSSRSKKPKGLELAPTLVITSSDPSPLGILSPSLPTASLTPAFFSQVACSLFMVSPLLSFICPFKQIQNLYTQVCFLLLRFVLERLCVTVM
Conditions: protein: recombinant; tags: N-terminal GST; dsDNA, one strand shown. Summed up:
as §1

The target of assay [16] is T10, ETV2 (Homo sapiens, UniProt O00321 1-342).
T10 sequence: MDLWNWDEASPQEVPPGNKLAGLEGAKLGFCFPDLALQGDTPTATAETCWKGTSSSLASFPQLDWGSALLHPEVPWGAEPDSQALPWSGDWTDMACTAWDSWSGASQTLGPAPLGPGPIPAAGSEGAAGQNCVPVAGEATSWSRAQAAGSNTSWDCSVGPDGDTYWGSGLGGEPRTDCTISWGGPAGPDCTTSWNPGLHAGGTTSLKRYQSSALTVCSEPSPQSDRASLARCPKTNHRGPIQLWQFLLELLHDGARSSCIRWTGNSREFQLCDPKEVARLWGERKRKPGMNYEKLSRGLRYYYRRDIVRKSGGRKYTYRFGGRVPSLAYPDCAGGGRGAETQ
As to conditions: protein: recombinant; tags: N-terminal GST; dsDNA, one strand shown. Put shortly:
as §1

Assay [17] has as its target T11, ELF3 (Homo sapiens, UniProt P78545 1-371).
T11 sequence: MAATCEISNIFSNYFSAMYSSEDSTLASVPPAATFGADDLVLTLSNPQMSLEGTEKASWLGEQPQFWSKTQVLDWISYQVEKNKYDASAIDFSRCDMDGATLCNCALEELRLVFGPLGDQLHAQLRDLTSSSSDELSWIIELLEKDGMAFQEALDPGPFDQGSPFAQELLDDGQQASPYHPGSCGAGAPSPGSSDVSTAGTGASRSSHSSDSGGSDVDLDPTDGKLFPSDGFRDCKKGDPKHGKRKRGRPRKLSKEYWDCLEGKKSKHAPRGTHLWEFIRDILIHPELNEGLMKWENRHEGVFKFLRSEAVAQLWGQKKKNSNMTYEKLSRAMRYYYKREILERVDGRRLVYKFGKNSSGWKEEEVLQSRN
As to conditions: protein: recombinant; tags: N-terminal GST; dsDNA, one strand shown. Summed up: as §1

Assay [18] addresses ETV1 (Homo sapiens, UniProt P50549 1-477). Conditions: protein: recombinant; tags: N-terminal GST; dsDNA, one strand shown. Put shortly:
as §1

Chain of ETV1 (P50549 whole entry): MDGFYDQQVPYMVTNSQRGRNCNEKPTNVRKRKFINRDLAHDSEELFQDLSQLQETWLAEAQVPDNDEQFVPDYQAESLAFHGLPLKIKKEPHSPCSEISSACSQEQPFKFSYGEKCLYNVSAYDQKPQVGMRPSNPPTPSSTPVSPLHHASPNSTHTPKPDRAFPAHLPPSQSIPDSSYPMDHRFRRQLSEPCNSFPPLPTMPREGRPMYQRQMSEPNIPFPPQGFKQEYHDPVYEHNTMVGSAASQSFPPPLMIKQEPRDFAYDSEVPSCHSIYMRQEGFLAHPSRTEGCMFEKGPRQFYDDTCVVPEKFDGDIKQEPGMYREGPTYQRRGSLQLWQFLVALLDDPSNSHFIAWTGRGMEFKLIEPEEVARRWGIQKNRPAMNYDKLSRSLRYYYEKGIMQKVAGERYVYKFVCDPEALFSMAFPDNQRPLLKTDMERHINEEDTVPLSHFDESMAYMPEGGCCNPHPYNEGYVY
Chain of SPIB (Q01892 whole entry): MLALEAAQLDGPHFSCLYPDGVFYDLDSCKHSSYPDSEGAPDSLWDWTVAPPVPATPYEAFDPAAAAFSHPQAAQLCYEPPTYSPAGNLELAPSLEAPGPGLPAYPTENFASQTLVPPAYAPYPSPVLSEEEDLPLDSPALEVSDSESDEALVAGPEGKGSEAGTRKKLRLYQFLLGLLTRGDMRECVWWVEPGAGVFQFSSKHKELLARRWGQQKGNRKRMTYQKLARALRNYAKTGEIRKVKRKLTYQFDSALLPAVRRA
Chain of HSF1 (Q00613 whole entry): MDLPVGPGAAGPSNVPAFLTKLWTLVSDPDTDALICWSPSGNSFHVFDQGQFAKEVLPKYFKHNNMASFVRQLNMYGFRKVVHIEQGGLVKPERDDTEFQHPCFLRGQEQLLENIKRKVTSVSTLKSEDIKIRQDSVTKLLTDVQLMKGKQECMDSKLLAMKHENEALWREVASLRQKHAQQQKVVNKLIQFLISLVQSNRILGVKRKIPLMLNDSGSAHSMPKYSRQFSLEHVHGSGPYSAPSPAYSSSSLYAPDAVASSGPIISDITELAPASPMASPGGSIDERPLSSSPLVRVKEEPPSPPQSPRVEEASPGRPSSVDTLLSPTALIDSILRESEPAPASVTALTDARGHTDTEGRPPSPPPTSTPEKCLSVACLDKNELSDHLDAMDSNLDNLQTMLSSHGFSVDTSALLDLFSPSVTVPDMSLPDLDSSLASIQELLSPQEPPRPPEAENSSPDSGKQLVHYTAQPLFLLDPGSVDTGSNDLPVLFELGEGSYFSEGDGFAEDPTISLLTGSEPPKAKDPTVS
Chain of ELF4 (Q99607 whole entry): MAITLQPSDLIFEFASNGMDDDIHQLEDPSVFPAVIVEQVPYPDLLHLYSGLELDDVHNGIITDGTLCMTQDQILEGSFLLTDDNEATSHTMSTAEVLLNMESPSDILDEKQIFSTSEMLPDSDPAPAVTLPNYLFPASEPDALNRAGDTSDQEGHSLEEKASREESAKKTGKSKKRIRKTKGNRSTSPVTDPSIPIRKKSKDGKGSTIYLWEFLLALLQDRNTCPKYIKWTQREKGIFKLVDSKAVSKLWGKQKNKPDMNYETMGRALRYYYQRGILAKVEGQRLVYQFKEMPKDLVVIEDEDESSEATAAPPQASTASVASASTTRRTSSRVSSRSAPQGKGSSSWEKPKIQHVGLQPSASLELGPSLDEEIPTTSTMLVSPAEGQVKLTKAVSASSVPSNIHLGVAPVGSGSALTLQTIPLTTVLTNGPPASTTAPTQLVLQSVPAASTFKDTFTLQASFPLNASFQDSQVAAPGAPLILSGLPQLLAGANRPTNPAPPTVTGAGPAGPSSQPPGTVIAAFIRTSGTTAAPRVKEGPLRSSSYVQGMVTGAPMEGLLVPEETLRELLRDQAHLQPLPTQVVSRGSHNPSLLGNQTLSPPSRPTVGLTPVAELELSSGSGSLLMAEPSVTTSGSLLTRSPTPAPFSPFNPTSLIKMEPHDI
Chain of ELF1 (P32519 whole entry): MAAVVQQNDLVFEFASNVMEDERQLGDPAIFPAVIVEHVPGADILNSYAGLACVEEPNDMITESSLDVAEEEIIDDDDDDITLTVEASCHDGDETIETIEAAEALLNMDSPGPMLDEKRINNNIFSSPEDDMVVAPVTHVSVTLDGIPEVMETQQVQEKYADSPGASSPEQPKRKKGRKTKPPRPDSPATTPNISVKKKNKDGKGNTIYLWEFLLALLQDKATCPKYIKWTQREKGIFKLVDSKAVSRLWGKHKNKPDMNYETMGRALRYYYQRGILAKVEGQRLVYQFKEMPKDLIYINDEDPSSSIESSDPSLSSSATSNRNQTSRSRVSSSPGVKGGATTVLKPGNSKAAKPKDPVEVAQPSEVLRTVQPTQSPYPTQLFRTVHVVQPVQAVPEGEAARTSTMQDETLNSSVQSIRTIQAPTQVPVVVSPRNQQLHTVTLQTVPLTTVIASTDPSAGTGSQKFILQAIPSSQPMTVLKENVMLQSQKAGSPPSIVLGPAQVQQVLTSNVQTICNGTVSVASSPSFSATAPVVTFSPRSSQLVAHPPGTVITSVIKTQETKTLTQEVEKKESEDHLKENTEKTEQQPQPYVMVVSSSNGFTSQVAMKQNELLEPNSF
Chain of ETV5 (P41161 whole entry): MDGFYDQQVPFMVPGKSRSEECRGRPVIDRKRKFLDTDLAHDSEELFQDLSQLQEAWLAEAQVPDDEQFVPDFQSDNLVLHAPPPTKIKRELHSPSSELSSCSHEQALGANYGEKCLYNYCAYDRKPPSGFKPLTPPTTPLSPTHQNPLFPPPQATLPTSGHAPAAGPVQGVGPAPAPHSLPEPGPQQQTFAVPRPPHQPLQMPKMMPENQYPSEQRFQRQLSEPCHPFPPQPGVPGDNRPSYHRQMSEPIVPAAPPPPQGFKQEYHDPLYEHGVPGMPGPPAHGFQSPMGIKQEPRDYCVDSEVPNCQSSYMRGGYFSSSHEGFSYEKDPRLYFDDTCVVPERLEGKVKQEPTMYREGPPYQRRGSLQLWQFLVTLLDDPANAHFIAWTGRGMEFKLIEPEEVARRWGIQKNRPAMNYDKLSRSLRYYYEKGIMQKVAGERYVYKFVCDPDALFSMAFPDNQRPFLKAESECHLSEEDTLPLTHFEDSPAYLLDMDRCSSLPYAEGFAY

Consider GACCTG, for which the binding signal in [1] was 1.19 fold enrichment (6-mer frequency, TF over GST control); in assay [2], 1.26 fold enrichment (6-mer frequency, TF over GST control); in assay [3], 1.19 fold enrichment (6-mer frequency, TF over GST control); in [4], 1.26 fold enrichment (6-mer frequency, TF over GST control); in assay [5] it was 1.27 fold enrichment (6-mer frequency, TF over GST control); in assay [6] it was 1.28 fold enrichment (6-mer frequency, TF over GST control). The binding signal in [7] was 1.26 fold enrichment (6-mer frequency, TF over GST control); in [8], 1.17 fold enrichment (6-mer frequency, TF over GST control); in assay [9], 1.35 fold enrichment (6-mer frequency, TF over GST control); in assay [10], 1.32 fold enrichment (6-mer frequency, TF over GST control); in [11], 1.28 fold enrichment (6-mer frequency, TF over GST control); in [12] it was 1.01 fold enrichment (6-mer frequency, TF over GST control). The binding signal in assay [13] was 1.24 fold enrichment (6-mer frequency, TF over GST control); in [14] it was 1.28 fold enrichment (6-mer frequency, TF over GST control); in [15], 1.29 fold enrichment (6-mer frequency, TF over GST control); in assay [16] it was 1.45 fold enrichment (6-mer frequency, TF over GST control); in [17], 1.2 fold enrichment (6-mer frequency, TF over GST control); in assay [18] it was 1.21 fold enrichment (6-mer frequency, TF over GST control).
